DT40 TDP1 no CPT: qHTS for Inhibitors of human tyrosyl-DNA phosphodiesterase 1 (TDP1): qHTS in cells in absence of CPT. DT40 Tdp1-/- hTDP1 cells, no CPT, ATP luminescence, 48 h. Potency, µM (series often up to 46.2 µM), hits mostly inhibitors. 420,000 tested, 15% active; further: nearly all actives have a fitted effect of over 55% in size
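A cellular qHTS used chicken DT40 cells lacking endogenous Tdp1 but carrying stably transfected human TDP1. Compounds were applied without camptothecin, and cell growth kinetics were judged by ATP-dependent luminescence after ≥48 hr.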
TDP1 cell CPT: qHTS for Inhibitors of human tyrosyl-DNA phosphodiesterase 1 (TDP1): qHTS in cells in presence of CPT; chicken DT40 Tdp1-/-;hTDP1 cells + 20 nM CPT, ATP luminescence, 48 h; Potency, µM (series often up to 46.2 µM), actives largely listed as inhibitors; 420,000 tested, 12% active; AID 686979, 2013; further: nearly all actives have a fitted effect of over 55% in size
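Chicken DT40 Tdp1-/- cells stably complemented with human TDP1 were seeded at 400 cells/well in medium containing 20 nM camptothecin, exposed to pin-transferred compounds, and grown at 37 °C for at least 48 hr. Viability was read as ATP luminescence.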
IL-1B inflam inh: qHTS for Inhibitors of Inflammasome Signaling: IL-1-beta AlphaLISA Primary Screen; activity change, % at 57.5 µM; THP-1 LPS/ATP IL-1B secretion, AlphaLISA, 16 h; hits give low values; AID 743279, 2014; 360,000 tested, 4.7% active; in the data active means activity change below about -50%; inconclusive means mostly about -30% to -49%
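THP-1 cells pretreated 1 hr with compounds (up to 57.5 uM final), then stimulated with LPS (250 ng/mL final) plus ATP (1.25 mM final); secreted IL-1B measured by AlphaLISA after 16 hr, decreased signal indicating inhibition.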
HT1080NT lethal: qHTS for induction of synthetic lethality in tumor cells producing 2HG: qHTS for the HT-1080-NT fibrosarcoma cell line; HT-1080-NT fibrosarcoma viability, CellTiter-Glo ATP luminescence, 48 h; Potency, µM (titrated, usually from 46.1 µM), hits mostly cytotoxic; 360,000 tested, 1.6% active; AID 686970, 2013;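 further: NT is the 2HG producing partner of a matched IDH1 knockdown line; nearly all actives have a fitted effect of over 55% in size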
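A 48-hour cytotoxicity screen used HT-1080-NT cells plated 2 hours before compound delivery. ATP-based CellTiter-Glo luminescence measured viability, normalized to DMSO and no-cell controls.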
HT1080 IDH1KD tx: qHTS for induction of synthetic lethality in tumor cells producing 2HG: qHTS for the HT-1080-IDH1KD cell line; HT-1080 IDH1 knockdown viability, ATP luminescence, 48 h; Potency, µM (titrated, usually from 46.1 µM), usual class: cytotoxic; 360,000 tested, 2% active; AID 686971, 2013
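IDH1KD HT-1080 cells, 750/well, RPMI + 5% FBS; compound pinned after 2 h settling; 48 h, 37 °C; CellTiter-Glo luminescence; % activity normalised to DMSO and no-cell wells; curves fitted, classed by r2 and efficacy.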
Hits are given with their value; n = inactive; u = inconclusive; x = not tested or not shown; [ ] = remark or other dose. Rows were chosen to be rich in hits. Some 19% of all compounds tested hit in one or more screens of this group. Unless noted, the call rests on the fitted dose curve; in most records, active means well fitted curve in the direction sought with a large enough effect; inconclusive means small, poorly fitted or top-dose-only effect, or another doubt; inactive means no such curve, though single readings can be large; an effect the other way counts as inactive or inconclusive.

SMILES	DT40 TDP1 no CPT	TDP1 cell CPT	IL-1B inflam inh	HT1080NT lethal	HT1080 IDH1KD tx
CCS(=O)(=O)N1CCN(c2ncnc3sc(C)c(C)c23)CC1	u	n	n	n	n
NC(Cc1ccc(C(F)(F)F)cc1)c1csc(Nc2nccc(C(F)(F)F)n2)n1 (stereo unspecified)	u	u	n	u	u
C=CCN1C(=O)C(O)(CC(=O)c2ccc(OC)cc2OC)c2cc(Br)ccc21 (stereo unspecified)	u	u	n	n	n
Cc1ccc(S(=O)(=O)N(C(=O)c2ccncc2)c2ccc(OC(=O)c3ccncc3)c3ccccc23)cc1	5.2µM	2.6µM	-79	u	u
CCc1ccc(-n2c(=S)sc3c(=O)n(-c4ccccc4)c(SCC(=O)O)nc32)cc1	n	n	n	n	n
Cc1ccc(S(=O)(=O)C(CNC(=O)c2ccc(F)c(F)c2)c2ccco2)cc1 (stereo unspecified)	u	16µM	x	x	x
COc1ccccc1CNC(=O)OCc1nccnc1C(=O)Nc1ccc(Br)cn1	u	u	n	n	n
Cc1cc(C)nc(Nc2nc(C(N)Cc3ccc(C(F)(F)F)cc3)cs2)n1 (stereo unspecified)	6.5µM	6.5µM	-81	u	u
CCN(CC)S(=O)(=O)c1ccc2oc(SCC(=O)NC3CC3)nc2c1	n	n	n	n	n
Cc1[nH]c2ccccc2c1C1(O)C(=O)N(C(C)C)c2ccccc21 (stereo unspecified)	n	n	n	n	n
Cn1nc(N2CCN(S(=O)(=O)c3ccccc3)CC2)c(=O)n(C)c1=O	u	u	n	n	n
Cc1c(C)c2c(OCC(=O)NCC(O)c3ccccc3)cc3c(c2oc1=O)CCC(C)(C)O3 (stereo unspecified)	u	u	n	n	n
CCOCCCNC(=O)c1ccc2c(c1)ncn2-c1ccc(C)cc1C	16µM	n	n	n	n
Cc1cccc(N(CC(=O)NCCSCc2ccccc2)S(=O)(=O)c2ccccc2)c1C	u	23µM	x	x	x
COc1cc(/C=C/c2cc[n+](C)cc2)ccc1OCC(=O)Nc1ccc(Cl)c(Cl)c1	u	u	-89	u	23µM
CCN(CC)C(=O)c1nc[nH]c1C(=O)O[C@@H](C)c1ccccc1	n	n	n	n	n
CC1=C(C(=O)N(C)C)CC(CC(=O)NCCN2CCOCC2)C(=O)N1Cc1ccc(F)cc1 (stereo unspecified)	n	n	n	n	n
O=C(Nc1cccc(F)c1)N1CCC2(CC1)CCN(C(=O)c1cccc(F)c1)CC2	20.6µM	n	x	x	x
CSc1ccc(C(=O)C2CCCN(C(=O)c3nn(C)c(=O)c4ccccc34)C2)cc1 (stereo unspecified)	16µM	u	n	u	u
CC[C@H](C)Cc1cn([C@@H](CCCCN)C(=O)NCCCCCCCCCCC(=O)N2CCNCC2)nn1	n	n	n	n	n
COc1ccc(S(=O)(=O)N=C2C=C(C)C(=O)C(C)=C2)cc1	21µM	15µM	n	n	n
O=C(O)CCN=CC1=C(O)CC(c2ccccc2)CC1=O (stereo unspecified)	n	n	n	n	n
Cc1ccc2c(c1)COc1c3ccc(C(=O)NC(C)C)cc3nn1-2	10µM	u	n	n	n
CCn1c(CSc2nc3ccccc3s2)n[nH]c1=S	u	u	n	u	u
CCCN1C(=O)S/C(=C\c2ccc(N3CCOCC3)o2)C1=O	21µM	u	-98	u	u
SMILES	DT40 TDP1 no CPT	TDP1 cell CPT	IL-1B inflam inh	HT1080NT lethal	HT1080 IDH1KD tx
CCOC(=O)NC(C(Cl)(Cl)Cl)S(=O)(=O)c1ccccc1 (stereo unspecified)	u	u	-86.6	u	u
O=C1CCCc2ccccc2N1Cc1ccc(F)cc1	u	12µM	n	n	n
CCCCN(CCCNC(=O)c1c(C)oc2nc[nH]c(=O)c12)Cc1ccccc1	u	n	x	x	x
COCCNc1nc(NCCOc2ccccc2Cl)c2sc(-c3ccccc3)cc2n1	13µM	9.2µM	-60	u	u
COC(=O)N/N=C/c1cn(Cc2c(Cl)cccc2Cl)c2ccccc12	u	n	n	n	n
Cc1ccc(-c2ccc(C(=O)NCCCNC(=O)c3cnccn3)o2)cc1Cl	u	u	n	n	n
Cc1ccc2c(c1)NC(=O)C(CC(=O)Nc1cc(Cl)ccc1C)O2 (stereo unspecified)	n	n	x	x	x
COc1ccc(NC(=O)N(CCC(C)C)C(C)c2ccccn2)c(OC)c1 (stereo unspecified)	u	23µM	n	n	n
N#CC(C#N)=C(Nc1ccc(F)cc1)SCc1cccc(F)c1	2.6µM	2.6µM	u	u	u
CC(C)(C)n1cnc2cc(NS(=O)(=O)c3ccccc3)ccc21	u	n	n	n	n[9.24 µM]
Cc1ccc(CCNC(=O)c2ccc(CS(=O)(=O)Cc3ccccc3F)o2)cc1	16µM	u	n	n	n
Cc1ccccc1-c1cnc(C(O)c2cccc(C)c2C)[nH]1 (stereo unspecified)	u	u	n	u	n
CCN(CC)C(=O)c1cnn(-c2ccccc2)c1NC(=O)c1cccs1	n	n	n	n	n
O=C(Cc1ccc(S(=O)(=O)N2CCOCC2)s1)N1CCN(S(=O)(=O)c2ccc(Cl)cc2)CC1	23µM	23µM	u	n[9.24 µM]	n
O=C(NCCc1ccccc1C(F)(F)F)c1cc(COc2ccccc2)on1	16.4µM	16.4µM	n	n	n
COc1ccc(CCn2c(=N)c(C(=O)NC3CCCC3)cc3c(=O)n4ccccc4nc32)cc1OC	0.65µM	0.73µM	n	n	n
CCO[C@H]1OC(C(=O)N2CCN(Cc3ccc4c(c3)OCO4)CC2)=C[C@@H](c2ccccc2)[C@@H]1CCCO	u	u	n	n	n
O=C1C=CC(=O)c2c(O)c(Cl)c(Cl)c(O)c21	2.06µM	u	x	x	x
O=C(Nc1cc(Cl)cc(Cl)c1)c1cc(S(=O)(=O)NC2CCCC2)ccc1F	21µM	u	x	x	x
O=C1NC(Cc2c[nH]c3ccccc23)C(=O)N1Cc1ccc(CN2C(=O)NC(Cc3c[nH]c4ccccc34)C2=O)cc1 (stereo unspecified)	23.1µM	u	n	n	n
CCc1nnc(NC(=O)CSc2nc3cc(OC)ccc3cc2C)s1	8.2µM	n	n	n	n
COc1cccc(CC(NC(C)=O)C(=O)NC2CCN(S(=O)(=O)c3ccc(C)cc3)CC2)c1OC (stereo unspecified)	n	n	n	n	n
COCCn1c(C)cc(/C=C(\C#N)C(=O)OC(C)C(=O)Nc2ccc(NC(C)=O)cc2)c1C (stereo unspecified)	n	n	n	n	n
COc1ccc(C(=S)N2CCCC2)cc1OC	n	n	n	n	n
Cc1cc(C(=O)NCCc2ccc(Cl)cc2)c2ccccc2n1	u	n	n	n	u
CC1CCN(Cc2nc(Cl)c3c4c(sc3n2)CCC4)CC1	13µM	18µM	-96	n	n
